# From PubChem BioAssay AID1347048 (National Center for Advancing Translational Sciences (NCATS), 2019)
# Screen size: about 76,000 compounds; about 1,200 (1.6%) were called active. Not shown: some 4% with an inconclusive outcome. The entries come from a sample that favours actives as a whole. Unmarked numbers belong to inactive results. Calls follow the shape of the full dose curve.
# Target: Atrial natriuretic peptide receptor 1 (Homo sapiens) (UniProt P16066)
# Assay: Natriuretic polypeptide receptor (hNpr1) antagonism - Primary qHTS; also: nearly all actives have a fitted effect of over 60% in size
# Details: HEK293 hNpr1 GloSensor cGMP, ANP-stimulated luminescence; series mostly up to 70.6 µM; activity change, negative = inhibition: at the top concentration
# Excerpt: Pruritus or itch, is an irritating skin sensation that creates a need to scratch, and ranges from mildly unpleasant and passing to acute and persistent sensations. […] Conventional treatments include topical anti-inflammatory agents, anti-histamines, and emollients, which are aimed at managing the itchy sensation and not the underlying disease. The treatment of pruritus remains a diagnostic and therapeutic challenge. Neurotransmission in the spinal cord from primary pruriceptors to second order neurons is a necessary step that eventually results in the sensation of itch. At this synapse, primary pruriceptors use the neuropeptide natriuretic polypeptide B (NppB) to activate its cognate receptor Natriuretic polypeptide receptor 1 (Npr1) on second order neurons. Inhibition of this step is a new potential strategy to inhibit acute and chronic itch. In order to identify small molecular compounds that can inhibit the Npr1 receptor we developed a high-throughput assay to probe inhibition of the receptor guanylate cyclase Npr1. The assay was designed taking advantage of Promega's GloSensor[TM] technology (Fan, F. et al. 2008). It involves the expression of a cyclic guanosine monophosphate (cGMP) biosensor, comprised of a firefly luciferase variant that was coupled to the cGMP binding domain of human phosphodiesterase 5A, and loading of cells with a cell-permeable luciferase substrate to monitor cGMP production by Npr1 in real time in live cells. In detail, we generated human embryonic kidney 293 cells stably expressing the human Npr1 and the cGMP GloSensor[TM] pGS-40F. Stimulating these cells with the Npr1 agonists human NppA or NppB, luciferase-induced light production could be detected in a dose-dependent manner. We also generated HEK293 cells stably expressing human Npr2 and pGS-40F and cells only expressing pGS-40F to conduct secondary counter screens. In these cells, NppC or sodium nitroprusside were used to stimulate Npr2 or soluble guanylate cyclase which is endogenously expressed in HEK293 cells, respectively. REFERENCE F. Fan, B. F. Binkowski, B. L. Butler, P. F. Stecha, M. K. Lewis, K. V. Wood, Novel genetically encoded biosensors using firefly luciferase. ACS Chem. Biol., 2008, 3: 346-351 .
# PROTOCOL TABLES (as described by Inglese J, Shamu CE and Guy RK. 2007) SEQUENCE No. (e.g., 1, 2, 3, etc.); […] (e.g., Cells, Incubation, Reagent, etc.); VALUE and DESCRIPTION. GLOSENSOR PROTOCOL 1. Cells. Seed 1500 HEK293 cGMP-sensor cells expressing hNpr1 per well in 4uL into Greiner 1536-well white/solid bottom high base, tissue culture-treated plates. 2. Incubation. Incubate plated cells at 37C in 5% CO2, 95% RH overnight. 3. Reagent. Add 1uL per well GloSensor reagent from Promega (2% final concentration) or CO2 independent media vehicle control to respective columns of Greiner 1536-well plates. 4. Incubation. Incubate plated cells at room temperature for 2 h, protect from light. 5. Compounds. Library compounds and A-71915 control added at 23 nL per well, transferred by Pin Tool. 6. Incubation. Incubate plated cells for 30 min. at room temperature, protect from light. 7. Detector. GloSensor baseline pre-read luminescence measured using CCD-based camera (Viewlux). 8. Compound. Add 1uL of hNppA peptide to 0.1 nM final concentration to stimulate hNpr1 or CO2 independent media as vehicle control. 9. Incubation. Incubate treated cells at room temperature for 20 min., protect from light. 10. Detector. GloSensor post-hNppA luminescence measured using CCD-based camera (Viewlux). NOTES (numbers refer to Sequence numbers above) 1. HEK293 cells expressing hNpr1 and GIP/pGS-40F grown to 85-95% confluence (48-72 h) in T175 culture flasks (CO2 independent media supplemented with 10% FBS, 1% Pen/Strep antibiotics and 1 ug/mL puromycin). Trypsinize and harvest cells from T175 culture flasks and filter through 40 um cell strainer. Cells counted with Invitrogen Countess (30,000,000 - 50,000,000 cells/flask). […]
# % is scaled to controls: 0 for no effect and ±100 for the full control effect; potency is read from the fitted curve at half-maximal effect.
# Chain of Atrial natriuretic peptide receptor 1 (Homo sapiens) (P16066 whole entry, looked up): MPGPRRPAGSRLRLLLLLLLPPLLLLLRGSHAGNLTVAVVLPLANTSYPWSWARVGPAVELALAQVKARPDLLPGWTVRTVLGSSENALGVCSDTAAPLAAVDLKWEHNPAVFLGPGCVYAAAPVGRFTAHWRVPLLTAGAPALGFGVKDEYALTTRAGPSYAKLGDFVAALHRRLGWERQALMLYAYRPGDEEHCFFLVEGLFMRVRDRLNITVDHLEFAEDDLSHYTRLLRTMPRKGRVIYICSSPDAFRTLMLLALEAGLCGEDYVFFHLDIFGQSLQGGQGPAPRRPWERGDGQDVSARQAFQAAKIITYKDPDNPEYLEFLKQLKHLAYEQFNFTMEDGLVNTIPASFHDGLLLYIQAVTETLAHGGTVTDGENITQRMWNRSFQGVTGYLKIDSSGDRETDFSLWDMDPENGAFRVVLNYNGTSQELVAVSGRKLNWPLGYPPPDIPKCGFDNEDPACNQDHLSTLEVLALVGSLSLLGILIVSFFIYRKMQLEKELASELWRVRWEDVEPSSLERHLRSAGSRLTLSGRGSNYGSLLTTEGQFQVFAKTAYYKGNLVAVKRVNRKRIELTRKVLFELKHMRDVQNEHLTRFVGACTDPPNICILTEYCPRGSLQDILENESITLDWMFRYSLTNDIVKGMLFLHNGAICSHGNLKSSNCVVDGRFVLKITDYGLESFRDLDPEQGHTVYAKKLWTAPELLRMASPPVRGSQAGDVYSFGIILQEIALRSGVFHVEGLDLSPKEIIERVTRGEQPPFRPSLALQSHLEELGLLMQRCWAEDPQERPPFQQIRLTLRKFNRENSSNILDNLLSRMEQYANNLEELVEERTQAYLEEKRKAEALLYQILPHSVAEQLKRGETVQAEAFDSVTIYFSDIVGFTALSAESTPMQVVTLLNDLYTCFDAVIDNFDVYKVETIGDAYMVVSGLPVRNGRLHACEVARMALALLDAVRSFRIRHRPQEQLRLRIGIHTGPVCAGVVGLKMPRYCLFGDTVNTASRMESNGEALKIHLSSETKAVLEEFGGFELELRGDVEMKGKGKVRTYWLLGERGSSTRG
Compound,"activity change, negative = inhibition",Potency
CCCS(=O)(=O)NC[C@H]1C[C@@H]2CCN1C[C@@H]2c1cc(-c2ccccc2)nc(C)n1,1.77%,
CCC(CC)c1cc([C@H]2CN3CC[C@H]2C[C@@H]3CNC(=O)NCc2ccccc2)nc(-c2ccncc2)n1,,11.2 µM (active)
Cc1nc(-c2ccccc2)cc([C@H]2CN3CC[C@H]2C[C@@H]3CNC2CCOCC2)n1,3.49%,
CN(Cc1ccccc1)C[C@H]1CN2CC[C@H]1C[C@@H]2CNC(=O)Nc1cccc(C#N)c1,4.8%,
COc1cc2c(cc1OCc1ccccc1)NC(=O)C21CCN(CCC(C)C)CC1,-15.2%,
CCC(CC)c1cc([C@H]2CN3CC[C@H]2C[C@@H]3CNS(=O)(=O)c2ccccc2C#N)nc(-c2ccncc2)n1,-24.1% [at 46.3 µM],
COc1cc2c(cc1OCc1ccccc1)NC(=O)C21CCN(C(=O)C(C)C)CC1,-9.19%,
O=C(NCc1ccccc1)[C@H]1CN2CCC1C[C@@H]2Cn1cc(-c2ccc(F)cc2)nn1 (stereo not given in full),-8.5%,
Cc1nc(-c2ccccc2)cc([C@H]2CN3CC[C@H]2C[C@@H]3CNC2CCN(C)CC2)n1,-2.27%,
COc1cc2c(cc1OCc1ccncc1)NC(=O)C21CCN(Cc2ccccn2)CC1,-3.28%,
COc1cc2c(cc1Oc1ccccc1)NC(=O)C21CCN(c2ccnc(C)n2)CC1,-18.9%,
COc1cc2c(cc1OCc1ccncc1)NC(=O)C21CCN(c2ncccn2)CC1,0.378%,
COc1cc2c(cc1Oc1cccc(N(C)C)c1)NC(=O)C21CCN(Cc2ccccn2)CC1,,10 µM (active)
COc1cc2c(cc1OCc1ccncc1)NC(=O)C21CCN(c2ncc(F)cn2)CC1,,20 µM (active)
COc1ccc(C(=O)N2[C@H]3CC[C@@H]2c2cnc(-c4ccccc4)nc2C3)c(OC)c1,-30.3% [at 46.3 µM],
